Laboratory results reported in PubChem BioAssay (Tox21).
Several values for one entry are separate records, joined by “and”; a condition that tells them apart may be missing. Equal entries are not always repeated. Results filed as inconclusive are left out. A call without a number means that no potency is given here. Values without a mark were called inactive. Activity calls are given as the source filed them. The call rests on the fitted dose curve; in most records, active means well fitted activation curve with a large enough effect in the repeat runs; inconclusive means weak or mixed curves; inactive means flat fitted curve, though single readings scatter.

Experiment: A CellTox Green Cytotoxicity Assay to monitor cytotoxicity in HEK293 cells - 24 hour (AID 1224875); further: nearly all actives have a fitted effect of over 45% in size
Conditions: CellTox Green fluorescence; series mostly up to 76.8 µM
Source text: National Center for Advancing Translational Sciences [NCATS]
NIH Chemical Genomics Center [NCGC]
U.S. Environmental Protection Agency [EPA]
National Institutes of Environmental Health Sciences [NIEHS]
National Toxicology Program [NTP]
Cell-based models are critical for drug discovery. Determining the natural cytotoxic effects resulting from test compounds is an essential research activity. A CellTox Green Cytotoxicity Assay to monitor cytotoxicity in real time of continues cell culture during 40 hours of the compound treatment was used to screen Tox21 10K library compounds in Hek293 cells. CellTox Green Cytotoxicity Assay is a nonlytic, homogeneous, biofluorescent method to measure cytotoxicity in cell culture after experimental manipulation. The assay system uses a proprietary asymmetric cyanine dye that is excluded from viable cells but preferentially stains the dead cell's DNA. […] Viable cells produce no appreciable increases in fluorescence. Therefore, the fluorescence signal produced by the binding interaction with dead cell DNA is proportional to cytotoxicity.
The mixture of Hek293 cell suspension and reagents were dispensed at 600cells/6 ul/well in 1536-well tissue culture treated black solid bottom plates using a Multidrop dispenser. After the assay plates were incubated at a 37 C/5% CO2 incubator for 5 hours, 23 nL of compounds dissolved in DMSO, positive and negative controls was transferred to the assay plate by a pintool work station. The plates were incubated at 37 C for 40 hours. The fluorescence intensity were measured at 0h, 8h, 16h, 24h, 32h and 40h time points using ViewLux plate reader during compound treatment.
Potency means the concentration at half of the fitted maximal effect.

| SMILES | Potency | activity change |
| --- | --- | --- |
| C=C1CC[C@H]2C[C@@H]1C2(C)C | inactive |  |
| COc1ccc2c(c1)CCCC2=O | inactive |  |
| CCCN1CCCC[C@H]1C(=O)Nc1c(C)cccc1C | inactive |  |
| c1ccc(CC2=NCCN2)cc1 | inactive |  |
| CC(C[N+](C)(C)C)OC(N)=O (stereo not given) | inactive |  |
| CCCCOCCOCCOCc1cc2c(cc1CCC)OCO2 | inactive |  |
| N[C@H]1CN(c2c(F)cc3c(=O)c(C(=O)O)cn(C4C[C@H]4F)c3c2Cl)CC12CC2 (stereo not given in full) | inactive |  |
| CC(C)NCCCC1(C(N)=O)c2ccccc2-c2ccccc21 | inactive |  |
| CCCCCCCCCCCCCC=O |  | -4.12% [at 6.97 µM, active compounds read high] |
| COC(=O)[C@@H](N)Cc1ccc(O)c(O)c1 | inactive |  |
| CN(C)CCCN1c2ccccc2CCc2ccc(Cl)cc21 | 49 µM (active) and 23.9 µM (active) |  |
| C[C@@H]1CCN(C(=O)[C@H](CCCN=C(N)N)NS(=O)(=O)c2cccc3c2NC[C@H](C)C3)[C@@H](C(=O)O)C1 | inactive |  |
| NC(CSCC(=O)O)C(=O)O (stereo not given) | inactive |  |
| O=C[C@H](O)[C@@H](O)[C@H](O)[C@H](O)CO | inactive |  |
| CN1N=C(C(N)=O)CCC1=O | inactive |  |
| NC(=O)c1ccc([N+](=O)[O-])cc1 | inactive |  |
| CCOC(=O)c1ccc(C)cc1 | inactive |  |
| Brc1c(NC2=NCCN2)ccc2nccnc12 | inactive |  |
| ClC(Cl)(Br)Br | inactive |  |
| O=C1NC(=O)[C@@]2(CCOc3ccc(F)cc32)N1 | inactive |  |

| SMILES | Potency | activity change |
| --- | --- | --- |
| Nc1ccccc1S(=O)(=O)O | inactive |  |
| C=CCOCC(CC)(CO)COCC=C | inactive |  |
| O=c1cc(CO)occ1O | inactive |  |
| CN(C)CCCNCCCN(C)C | inactive |  |
| O=C1CCCCCCCCCCCN1 | inactive |  |
| CC(=O)CC(C)C | inactive |  |
| CC(C)(CC(=O)O)C(=O)O | inactive |  |
| N=C(N)c1ccc2cc(OC(=O)c3ccc(N=C(N)N)cc3)ccc2c1 | inactive |  |
| CCCCCCCCCCCC | inactive |  |
| Cc1ccc(=O)n(-c2ccccc2)c1 | inactive |  |
| CCC=O | inactive |  |
| NS(=O)(=O)c1ccccc1Cl | inactive |  |
| Cc1ccc(Cl)cc1Cl | inactive |  |
| CCCCC/C=C\CCC=O | inactive |  |
| CCCc1cc(C(N)=S)ccn1 | inactive |  |
| CC(=O)Nc1c(I)cc(I)c(C(=O)O)c1I | inactive |  |
| CC[N+](C)(C)c1cccc(O)c1 | inactive |  |
| O=[N+]([O-])c1ccc(F)cc1F | inactive |  |
| O=C(O)CCCl | inactive |  |
| COc1cc(C(=O)N2CCCCCCC2)cc(OC)c1OC | inactive |  |
